Compounds with a hit are over-represented: about 1.8% of the library has one in this group of screens.
beta cell repl – inducers of MIN6 beta-cell proliferation, primary screen, ATP luminescence, uHTS. MIN6 cells proliferation, ATPlite luminescence, 48 h; cells starved in 0.2% serum; 100% = growth in 10% serum. proliferation, % at 10 µM. 330,000 compounds, 0.29% hits;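 active means compounds whose signal lies at least 3.5 SD above the mean of all wells on their plate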;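 further: 0% = DMSO-treated cells in low-serum medium and 100% = 10% serum control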
APOBEC3G inh – APOBEC3G DNA deaminase inhibitors, primary screen, biochemical, fluorescence, single-stranded DNA substrate, uHTS; recombinant A3G, ssDNA deamination FAM/TAMRA fluorescence; inhibition, % at 20 µM; 330,000 compounds, 0.28% hits; AID 493012, 2011;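 active means inhibition of at least 40% at 20 µM, with no more than 30% in the related APOBEC3A deaminase screen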;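 further: plate controls were DMSO wells with A3G for no effect and wells lacking A3G enzyme for full effect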
Target sequence (Q9HC16 whole entry, looked up): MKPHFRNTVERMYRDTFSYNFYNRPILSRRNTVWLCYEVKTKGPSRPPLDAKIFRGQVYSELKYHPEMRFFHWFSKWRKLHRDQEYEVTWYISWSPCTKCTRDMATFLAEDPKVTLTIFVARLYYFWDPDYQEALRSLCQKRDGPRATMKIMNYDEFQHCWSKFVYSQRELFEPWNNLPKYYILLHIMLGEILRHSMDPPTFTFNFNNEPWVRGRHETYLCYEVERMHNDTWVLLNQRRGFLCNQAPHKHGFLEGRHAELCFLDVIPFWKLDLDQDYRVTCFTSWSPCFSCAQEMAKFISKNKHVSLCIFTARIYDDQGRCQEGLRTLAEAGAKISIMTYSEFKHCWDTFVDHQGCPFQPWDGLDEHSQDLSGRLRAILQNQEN
NRP1-CendR mod – modulators of CendR peptide binding to NRP-1, primary screen, biochemical, fluorescence polarization, uHTS. FAM-RPARPAR peptide binding to NRP-1. 360,000 compounds, 0.85% hits. inhibition, % at 25 µM;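 active means inhibition or corrected inhibition above about 18%, plus a signal ratio from 0.5 to 1.5, limit read from the data, passing the limit was not always enough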
VLA-4 inh – inhibition in human VLA-4 binding assay, primary screen, VLA-4 allosteric modulator project, MLPCN library, flow cytometry, VLA-4 expressing cells | Integrin alpha-4 (Homo sapiens), P13612 | ligand binding flow cytometry | inhibition, % (about 7 µM as worked out from the volumes in the protocol) | 330,000 compounds, 0.2% hits; in the data active means inhibition above about 50%
A3A deaminase – APOBEC3A ssDNA deaminase inhibitors, primary screen, selectivity assay for APOBEC3G inhibitor project, biochemical, FAM/TAMRA oligo cleavage fluorescence; recombinant A3A, FAM/TAMRA ssDNA deamination fluorescence; inhibition, % at 20 µM; AID 493011, 2011; 330,000 compounds, 0.41% hits;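 active means at least 40% inhibition at 20 µM here, with at most 30% in a related deaminase screen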;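 further: plate controls were A3A with DMSO for no effect and wells lacking A3A enzyme for full effect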
Target sequence (P31941 whole entry, looked up): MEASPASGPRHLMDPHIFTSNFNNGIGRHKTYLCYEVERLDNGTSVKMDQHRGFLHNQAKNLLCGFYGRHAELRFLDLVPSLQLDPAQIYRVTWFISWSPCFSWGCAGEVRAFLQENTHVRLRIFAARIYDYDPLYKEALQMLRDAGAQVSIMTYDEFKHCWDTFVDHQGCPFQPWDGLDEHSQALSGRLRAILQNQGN
VLA-4 mod pick – retest of VLA-4 allosteric modulators, confirmation, cell-based, cherry-picked plates, U937, HUTS-21 LIBS antibody; U937 cells, HUTS-21 LIBS mAb binding, flow cytometry; LDV ligand present at threefold Kd; 1,300 compounds, 2% hits; shares compounds with VLA-4 inh; inhibition, % at 6.7 µM; in the data active means inhibition above about 40%;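 further: 0% = ligand without compound and 100% = no ligand background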
Numbers without * were called inactive; x = not tested or not shown.

SMILES | beta cell repl | APOBEC3G inh | NRP1-CendR mod | VLA-4 inh | A3A deaminase | VLA-4 mod pick
COC(Cc1ccccc1N1CCCC1=O)OC | -6 | -5 | 9 | -9 | -4 | x
CCn1c(SCC(=O)Nc2nc(C)cs2)nnc1C(NC(=O)c1ccccc1Cl)C(C)C (centres undefined) | -2 | -8 | 9 | 0 | -4 | -7
Cc1ccc(C(=O)CC2(O)C(=O)Nc3ccccc32)s1 (centres undefined) | -3 | -1 | 0 | 58* | -4 | 6
COc1cccc(S(=O)(=O)N(C)C[C@H]2OCc3cn(nn3)CCCC(=O)N([C@@H](C)CO)C[C@@H]2C)c1 | x | x | 9 | x | x | x
COCCn1c(-c2ccco2)nc2nc3ccccc3nc21 | -5 | 0 | -3 | 92* | 1 | -3
CCCCCCCCn1c2c(c(=N)c3ccccc31)CCC2 | -5 | -6 | 1 | x | 0 | x
COC(=O)Nc1ccc(S(=O)(=O)N2CCCc3ccccc32)cc1 | -1 | -5 | -3 | 79* | -4 | 1
CCOc1ccc(S(=O)(=O)c2c[nH]c3ccccc3c2=O)cc1 | 1 | -10 | 1 | 6 | 1 | x
COCCN(C(=O)c1sc2ccccc2c1Cl)c1c(N)n(CC(C)C)c(=O)[nH]c1=O | -2 | -1 | -8 | 1 | -2 | x
Nc1ccn(C2OC(CO)C(O)C2O)c(=O)n1 (centres undefined) | x | x | 11 | x | x | x
O=C(NNC(=O)c1ccccc1[N+](=O)[O-])c1ccccc1[N+](=O)[O-] | -2 | 3 | -8 | 0 | 4 | x
Cc1cc(C)c(S(=O)(=O)/N=C2\C=C(Nc3ccc(C(=O)O)cc3)C(=O)c3ccccc32)c(C)c1 | -4 | 0 | 23 | -2 | 11 | x
COCCN(Cc1cc2cc3c(cc2nc1Cl)OCO3)C(=O)Nc1ccc(OC)cc1 | -3 | -2 | -8 | 54* | -3 | -10
C/C(=N\NC(=O)Cc1c(C)[nH][nH]c1=O)c1ccc2ccccc2c1 | 0 | -7 | x | 61* | -3 | -16
CCCCCN1C(=O)Cn2c(nc3ccccc3c2=O)C1C (centres undefined) | 4 | 1 | 2 | 43 | 1 | 0
CCCC[C@@H]1C=C(C(=O)O)[C@H](c2ccc(C)cc2)N1S(=O)(=O)c1ccc(C)cc1 | -1 | -5 | -9 | 53* | -2 | -2
CC(=O)Nc1ccc(NC(=O)C(C)Sc2nnc(C3CC3)n2-c2ccccc2)cc1 (centres undefined) | 1 | -7 | 7 | -15 | -3 | x
CC(C)CCn1c(C(C)O)nc2ccccc21 (centres undefined) | -2 | -2 | -1 | 87* | -2 | 0
Cc1ccc(-c2nn3c(C)nnc3c3ccccc23)cc1S(=O)(=O)N1CCN(CCO)CC1 | -3 | -4 | -12 | 25 | -1 | -3
COc1ccc2c(-c3ccc(OCCN4CCOCC4)cc3)c(-c3ccccc3OC)sc2c1 | x | -2 | 8 | x | 0 | 1
O=C(CN1CCN(c2ccc(O)cc2)CC1)Nc1ccc(S(=O)(=O)N2CCCC2)cc1 | -1 | 17 | -5 | -4 | 0 | x
CCc1ccc([C@H]2C(C(=O)O)=C[C@@H](CC3CCCC3)N2S(=O)(=O)c2ccc(C)cc2)cc1 | -5 | -1 | -11 | 27 | 1 | 8
COC(=O)c1c(C)[nH]c(C(=O)/C=C/c2ccccc2F)c1C | -3 | 0 | 18 | -4 | 0 | x
O=C(O)C1=CC[C@@H](c2ccc(Cl)cc2)N(S(=O)(=O)c2ccc(Cl)cc2)[C@H]1c1ccc(Br)cc1 | -5 | -4 | -54 | 29 | -3 | x
CN(Cc1nc2ccccc2c(=O)[nH]1)C(=O)c1ccc(S(=O)(=O)N2CCCC2)cc1 | 3 | -6 | 1 | 12 | -6 | x
SMILES | beta cell repl | APOBEC3G inh | NRP1-CendR mod | VLA-4 inh | A3A deaminase | VLA-4 mod pick
CN(C)C(=O)c1ccc(N=Nc2c(O)c3ccccc3[nH]c2=O)cc1 | x | x | -2 | x | x | x
CC(=O)Nc1ccc(N/C(=N\S(=O)(=O)c2ccccc2)c2ccccc2)cc1 | 1 | -6 | 2 | -2 | -7 | x
COc1ccc(C(=O)N(Cc2ccco2)Cc2cccs2)c(O)c1 | -1 | -6 | -14 | 54* | -1 | 1
O=Cc1cn(-c2ccccc2)nc1-c1cc2cc(O)ccc2oc1=O | -2 | -5 | -47 | -1 | -4 | x
COC(=O)c1c(C)[nH]c(C(=O)COC(=O)c2c(C)noc2C)c1C | 1 | -6 | 13 | -5 | -2 | -4
O=[N+]([O-])c1ccc(S(=O)(=O)c2cccc(C(F)(F)F)c2)nc1 | -6 | -2 | -3 | 25 | -3 | x
COC(=O)[C@@]12C[C@@H](CC(=O)NCCc3ccccc3OC)C(=O)N(Cc3ccc4c(c3)OCO4)C1=CCC(C)(C)C2 | x | x | 1 | x | x | x
CCN(NC(=O)C(O)(c1ccccc1)c1ccccc1)C(=O)c1ccccc1 | 3 | -6 | -1 | 9 | -4 | x
CCOc1ccc(S(=O)(=O)N2CCCCC2)cc1NC(=O)c1c(CC)noc1C | 7 | -5 | 3 | 17 | 3 | x
O=C(Nc1ccccc1C(=O)Nc1ccc(Cl)cc1)c1cccnc1 | -1 | -5 | -8 | -1 | -3 | x
COc1ccc(NC(=O)N(C)C[C@H]2Oc3ccc(NC(=O)C4CC4)cc3CC(=O)N([C@@H](C)CO)C[C@@H]2C)cc1 | 1 | 1 | -9 | 16 | 2 | x
Cc1cc(-c2nnc(CCC(=O)NCc3cc(F)cc(C(F)(F)F)c3)o2)no1 | -3 | 1 | 2 | 6 | 0 | x
CCN1CCN(c2ccc(S(=O)(=O)N3CCCCC3)cc2NC(=O)Cc2ccc(Cl)c(Cl)c2)CC1 | -7 | -11 | 11 | 13 | -2 | x
Cc1ccc(C)c(N/C(N)=N/c2nc(C)cc(C)n2)c1 | -1 | 2 | 2 | 54* | 5 | 3
O=C(O)c1ccc(Cn2cnc3c(=O)[nH]cnc32)cc1 | x | x | 4 | x | x | x
CCOC(=O)c1c(C)[nH]c(C(=O)COC(=O)C2CC2)c1C | 1 | -8 | 9 | x | 1 | -8
Cc1ccc(S(=O)(=O)N2CCC3(CC2)OCCN3S(=O)(=O)c2cccs2)cc1 | 0 | -6 | -4 | -2 | 1 | x
CCc1noc(C)c1C(=O)OCC(=O)NCc1ccccc1OC | -2 | -8 | 1 | 16 | 1 | x
O=C(NCc1ccc(Cl)cc1)c1cc(=O)[nH]c2ccccc12 | 1 | -2 | 6 | 7 | -1 | x
Cc1ccccc1OCCC(=O)Nc1ccc(S(=O)(=O)N(C)C2CCN(C)CC2)cc1 | 0 | 7 | -2 | -9 | 1 | x
CC1CN(C(=O)c2ccc(NS(=O)(=O)c3ccc(C(C)(C)C)cc3)cc2)CC(C)O1 (centres undefined) | -3 | -3 | -7 | x | 0 | x

Assay outcomes: PubChem, several laboratories
